Screening data from PubChem.
HIV TAR-Tat: HIV-1 TAR-Tat binding disruption; HIV-1 TAR RNA, Tat peptide displacement FRET; active compounds read high; z-score (test concentration not listed); 0.6% of 100,000 active; AID 1259389; active means z-score of 3 or more in at least 2 runs
CDC25B CDK2 inh: human CDC25B-CDK2/CyclinA binding inhibition; 0.72% of 94,000 active; HTRF CDC25B-CDK2/CyclinA binding, anti-His/anti-Flag; active compounds read high; AID 1259370; P30305+P24941; z-score (test concentration not listed); in the data active means z-score above about 3.2
Hits are given with their value; – = inactive; · = no result shown. Only some compounds are listed: those with a hit (about 0.9% of all), similar ones and a draw of the others.

SMILES | HIV TAR-Tat | CDC25B CDK2 inh
CCOC(=O)Cn1c(=O)c2c(nc3n2CCN3c2ccc(F)cc2)n(C)c1=O | – | ·
Cc1noc2ncnc(N3CCCC3CO)c12 (stereo not given) | – | ·
O=C(CSc1nc2ncccc2o1)Nc1nc2ccccc2s1 | – | ·
O=c1[nH]c2ccc(NCc3cc(Br)ccc3OCc3ccccc3)cc2[nH]1 | – | 13
O=C(O)c1cc(-c2ccco2)nc2ccccc12 | 23.9 | ·
CCOC(=O)c1cnn(-c2ccccc2)c1NC(=O)CSc1nc2ccccc2s1 | · | 19
Cc1ccc(N2CCCS2(=O)=O)cc1NS(=O)(=O)c1ccc2c(c1)CCCC2 | – | ·
CCOC(=O)/C=C/C(=O)O | · | –
Cc1cc(C)c(C(=O)O)c(NO)n1 | · | –
O=C(CCc1nc2sc3c(c2c(=O)[nH]1)CCCC3)Nc1ccc(F)c(F)c1 | – | ·
O=C(Nc1nnc(S(=O)(=O)N2CCc3ccccc32)s1)c1ccc(Br)cc1 | – | –
Cc1nn2cc(-c3ccccc3)cc2c2c(C)n(Cc3ccccc3)c(C)c12 | – | –
Cc1ccc(-c2n[nH]c3c2cnc2cc4c(cc23)OCCO4)cc1 | – | ·
CC1Cc2cc(S(=O)(=O)CCC(=O)N3CCc4ccccc43)ccc2N1C(=O)C1CC1 (stereo not given) | – | ·
O=C1c2ccccc2-c2onc3c(N4CCOCC4)cc(Nc4ccc5c(c4)OCO5)c1c23 | – | –
Cc1nc(NC2=NCN(Cc3ccco3)CN2)nc2ccccc12 | – | –
O=C(c1ccc(Cn2c(=O)c3cccn3c3cccnc32)cc1)N1CCOCC1 | – | ·
CCc1ccccc1N1CSC2=C(C#N)C(c3cccc(F)c3)CC(=O)N2C1 (stereo not given) | – | 6.32
COc1ccc(-c2coc3cc(OCc4ccc(Br)cc4)cc(O)c3c2=O)cc1OC | – | –
CCOC(=O)c1sc(NC(=O)C(CC)Sc2nnc3c4ccccc4n(CC)c3n2)nc1C (stereo not given) | – | –
O=C(CSc1nc2ccccc2c(=O)[nH]1)N1CCc2ccccc21 | 14 | ·
COC(=O)c1ccc(Nc2cc(N3CCOCC3)c3noc4c3c2C(=O)c2ccccc2-4)cc1 | – | 7.6
CS(=O)(=O)N1CCN(c2ccc(NC(=O)CN3C(=O)c4ccccc4S3(=O)=O)cc2)CC1 | – | –
O=C(NC(NC(=S)Nc1cccc2ccccc12)C(Cl)(Cl)Cl)c1ccccc1F (stereo not given) | · | 5.27
C=CCOC(=O)C1=C(C)Nc2[nH]c(=O)[nH]c(=O)c2C1c1ccc(CC)cc1 (stereo not given) | · | –
SMILES | HIV TAR-Tat | CDC25B CDK2 inh
Cc1ccc(-c2nc3scc(CCNS(=O)(=O)c4ccc(-c5ccccc5)cc4)n3n2)cc1 | – | ·
CCOC(=O)c1cc(C#N)c(Oc2ccccc2)nc1C(F)(F)F | · | 22
CCOC(=O)c1cc(C#N)c(Sc2ccccn2)nc1C(F)(F)F | · | –
COc1cccc2c1Oc1[nH]c(-c3ccc(C(=O)O)cc3)nc(=S)c1C2 | 33.3 | –
COC(=O)CC(C(=O)OC)P(=O)(O)CN(C)S(C)(=O)=O (stereo not given) | · | 4.5
COc1ccc(CN[C@H]2CS(=O)(=O)C[C@@H]2S(=O)(=O)c2ccc(F)cc2)cc1 | – | –
CN1C(=O)C(C)(C)c2cc(S(=O)(=O)N3CCC(C(=O)N4CCc5ccccc5C4)CC3)ccc21 | – | ·
COCCNC(=O)Nc1ccc2snnc2c1 | – | 7.8
COc1ccc(N2CSC3=C(C#N)C(c4cccc(OC)c4)CC(=O)N3C2)cc1 (stereo not given) | – | 6.1
CCC(O)c1nc2ccccc2n1CCOc1ccc(C)cc1C (stereo not given) | – | –
COc1ccc2c(c1)Cc1sc(NC(=O)c3ccc(Br)cc3)nc1-2 | – | 18
O=C1Cc2cc(S(=O)(=O)N3CCOCC3)cc3c2N1CCC3 | – | ·
Cc1cc(C)c2oc(C(=O)Nc3sc4c(c3C(=O)NCc3ccco3)CCC4)cc(=O)c2c1 | – | –
CSc1nnc(SCC(=O)N2CCC(C(F)(F)F)CC2)s1 | · | –
CCC(C(=O)NC1CCCC(C)C1C)n1nc(C)c2sc3ccccc3c2c1=O (stereo not given) | – | –
O=C1C(=O)N(c2nc3ccccc3s2)C(c2ccccc2)/C1=C(\O)c1ccccc1 (stereo not given) | – | –
Cc1c(C(=O)O)sc2ncnc(Nc3ccccc3F)c12 | 21 | ·
Cc1cc2nc(NC3=NCN(CCCN4CCOCC4)CN3)nc(C)c2cc1C | – | –
CC1(C)CC(=O)C2=C(C1)OC(N)=C(C#N)C21CCCC1 | · | –
CCCCOC(=O)C1=C(C)NC2=C(C(=O)CC(c3ccccc3)C2)C1c1ccco1 (stereo not given) | – | –
Oc1ccccc1-c1nc(-c2cccs2)c(-c2cccs2)[nH]1 | – | 18
COc1cccc2c1Oc1[nH]c(-c3ccc(O)cc3)nc(=S)c1C2 | – | –
Cn1c(CSC2CN(C(c3ccccc3)c3ccccc3)C2)n[nH]c1=S | · | 13
Cc1c(C(=O)O)sc2ncnc(NCCC3=CCCCC3)c12 | 6.6 | ·
O=C(CN1C(=O)c2ccccc2S1(=O)=O)Nc1ccc(N2CCCC2)cc1 | 14.9 | 11.3
SMILES | HIV TAR-Tat | CDC25B CDK2 inh
CC1CCC(NC(=O)C2(C)Cn3c(ccc3-c3ccco3)C(=O)N2Cc2cccs2)CC1 (stereo not given) | – | ·
COc1ccc(Nc2cc(N3CCOCC3)c3noc4c3c2C(=O)c2ccccc2-4)cc1 | – | –
CC1SCC(=NOC(=O)Nc2ccc(Cl)cc2)CS1 (stereo not given) | · | –
O=C(NCCN1CCCC1)C1CCN(c2ccc(F)cc2)C1=O (stereo not given) | – | ·
Oc1cc(O)c2c(c1)O[C@H](c1ccc(O)c(O)c1)[C@@H](O)C2 | – | –
O=S(=O)(O)c1ccc2[nH]c(=S)sc2c1 | · | –
Cc1cccc2c1N[C@H](c1ccc(C(=O)O)cc1)C1CC=CC21 (stereo not given in full) | – | 6.8
COc1ccc(Nc2ncccc2N)cc1 | – | 12.5
N#CC1=C2SCN(c3ccc(Cl)cc3)CN2C(=O)CC1c1ccccc1 (stereo not given) | – | 7.3
Cc1cc(C)c2c(C)c(C(=O)NCC(c3ccc(C)o3)N3CCN(C)CC3)oc2c1 (stereo not given) | – | –
Cc1c(C(=O)O)sc2ncnc(NC3CC3)c12 | – | ·
O=C1CC(c2ccccc2)=Nc2cccnc2N1 | – | –
CC1=C(C(=O)Nc2ccccc2C(=O)NC2CC2)SCCO1 | – | ·
Oc1c(CN2CCN(Cc3ccc4cccnc4c3O)CC2)ccc2cccnc12 | 9.37 | –
Cc1ccc(-c2nc(CSCC(=O)N3CC(C)OC(C)C3)no2)cc1 (stereo not given) | – | ·
COc1ccc(-c2nnc3c4cc5c(cc4n(Cc4ccccc4F)cc2-3)OCCO5)cc1OC | – | 7.3
